Each structure is given as a SMILES string. Records with an inconclusive call do not appear. Values without a mark were called inactive. Calls of active or inactive are those of the source. The call rests on the fitted dose curve; in most records, active means well fitted inhibition curve with a large enough effect; inconclusive means small, poorly fitted or top-dose-only effect; inactive means no such curve, though single readings can be large or run the other way.
On the % scale 0 is the no-effect control and ±100 the full control effect; potency means the concentration at half of the fitted maximal effect.

Nuclear receptor ROR-gamma (Homo sapiens), sequence (P51449 whole entry, looked up): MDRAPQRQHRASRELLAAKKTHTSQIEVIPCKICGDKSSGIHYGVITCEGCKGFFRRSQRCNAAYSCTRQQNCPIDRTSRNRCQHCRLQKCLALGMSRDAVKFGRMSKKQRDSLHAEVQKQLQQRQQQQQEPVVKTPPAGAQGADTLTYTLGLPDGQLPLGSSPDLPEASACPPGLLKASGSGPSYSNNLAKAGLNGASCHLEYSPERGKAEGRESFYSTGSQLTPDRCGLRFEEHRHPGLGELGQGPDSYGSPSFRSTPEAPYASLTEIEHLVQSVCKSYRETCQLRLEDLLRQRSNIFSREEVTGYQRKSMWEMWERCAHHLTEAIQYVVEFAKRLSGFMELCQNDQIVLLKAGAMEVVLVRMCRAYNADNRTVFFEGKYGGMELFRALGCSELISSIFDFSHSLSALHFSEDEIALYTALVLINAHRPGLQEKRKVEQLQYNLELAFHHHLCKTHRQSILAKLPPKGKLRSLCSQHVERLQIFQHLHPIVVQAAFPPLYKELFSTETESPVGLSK

This experiment concerns the target Nuclear receptor ROR-gamma (Homo sapiens) (UniProt P51449). The experiment is described as follows: qHTS assay for small molecule antagonists of the retinoid-related orphan receptor gamma (ROR-gamma) signaling pathway (AID 651802). Further: nearly all actives have a fitted effect of over 60% in size. The following applies: ROR-gamma antagonist cell reporter assay; series mostly up to 92.2 µM; activity change, negative = inhibition: at the top concentration. The source says: National Center for Advancing Translational Sciences [NCATS]
NIH Chemical Genomics Center [NCGC]
National Institutes of Environmental Health Sciences [NIEHS]
National Toxicology Program [NTP]
Nuclear steroid hormone receptors are involved in many biological processes including inflammatory responses, cell proliferation, and apoptosis. Environmental factors or compounds disrupting these nuclear receptor pathways and gene expression may promote susceptibility to immunotoxicants and autoimmune diseases. One important group of these expression factors are the retinoid-related orphan receptors. To assess compounds that may interfere with the retinoid-related orphan receptor gamma (ROR-gamma) transcription factor, a cell-based luciferase assay was used.
The CHO cell-based assay utilizes a TET-inducible ROR expression factor and ROR response element-LUC reporter gene. Reporter activity was induced using doxycycline and measured after 16hr incubation. Luminescence was read using Viewlux (PerkinElmer), where a decrease in reporter activity would show a decrease in luminescence.
1,000 cells in 4 uL/well were dispensed into white wall/solid bottom 1536-well plates using a Multidrop Combi (Thermo Scientific) dispenser. Following transfer of 23 nL compound or DMSO vehicle by a pin tool, the plates were treated with 1 ul doxycycline to induce reporter gene activity. After 16hr incubation at 37C and 5% CO2, 5uL one-glo (promega) was added to each plate and following 30 min incubation at room temperature, luminescence was quantified on a ViewLux (PerkinElmer) plate reader.
On to `N=C1N=C(N)c2cc3ccccc3cc21`, for which the Potency is 59.6 µM (active).

Take `CCCOC(=O)c1ccc(O)cc1`: the Potency result was “inactive”.

Consider `CCCCCCCCCCCCCCCCCC(=O)O`, for which the “activity change, negative = inhibition” value is -31.9%.

For `NCCO`, the “activity change, negative = inhibition” value was 5.81%.

Consider `O=C(O)c1cc(O)c(O)c(O)c1`, for which the “activity change, negative = inhibition” value is -5.22%.

As for `Nc1ccc([N+](=O)[O-])cc1O`, the “activity change, negative = inhibition” value is -25.3%.

In the case of `c1ccc2sc(SSc3nc4ccccc4s3)nc2c1`, the “activity change, negative = inhibition” value was 7.75%.

With `C#C[C@]1(O)CC[C@H]2[C@@H]3CCc4cc(O)ccc4[C@H]3CC[C@@]21C`, the Potency was 33.5 µM (active).

In the case of `CN(C)CCC(c1ccc(Cl)cc1)c1ccccn1` (stereo not given), the “activity change, negative = inhibition” value was -0.196%.

Regarding `O=C(O)/C=C\C(=O)O`, the “activity change, negative = inhibition” value is -15.2%.

Consider `CN(C)c1ccc(N=NS(=O)(=O)O)cc1`, for which the Potency was 5.96 µM (active).

Turning to `S=c1[nH]c2ccccc2s1`, the “activity change, negative = inhibition” value was -3.24%.

On to `CC(C)NCC(O)COc1cccc2ccccc12` (stereo not given), for which the “activity change, negative = inhibition” value was -6.24%.

As for `Nc1ccc(O)c(C(=O)O)c1`, the “activity change, negative = inhibition” value is 5.17%.

With `c1cnc2c(c1)ccc1cccnc12`, the Potency was 2.37 µM (active).

The record behind these values is PubChem BioAssay (NCATS).
